The sample as a whole holds a higher share of hits than the screen did.
14-3-3 PPI = modulators of human 14-3-3 gamma - Raf peptide interaction | P61981 | FP, 14-3-3gamma / TMR-pS259-Raf peptide binding | inhibition, % at 40 µM | 160,000 tested, 0.19% active | AID 422; in the data active = inhibition above about 30%
Each line names hits and unclear results; the compound was inactive in the other large screens.

CCOC(=O)C1=C(N)OC(C)=C(C(=O)OC(C)(C)C)C12C(=O)N(CC(=O)OC)c1ccccc12 (configuration not stated)	none
CCOC(=O)C1=C(NC(=O)Cc2ccccc2)c2ccccc2CC12CCCCC2	none
CN1CCN(c2ccc([N+](=O)[O-])s2)CC1	none
O=C1NC(=O)C2(C(=O)N1)C(c1cccc(Br)c1)NC(=O)NC2c1cccc(Br)c1 (configuration not stated)	none
Cc1ccc(-n2c(O)c(C=NCCN3CCOCC3)c(=O)[nH]c2=O)cc1	none
CN(N=O)c1ccc(O)c(O)c1	14-3-3 PPI 40
C#CCN(C)C(C)Cc1ccccc1 (configuration not stated)	14-3-3 PPI 35
CCC1(C(=O)c2ccc(C)cc2)C2c3cc(Br)ccc3OC(=O)C21C(=O)OC (configuration not stated)	14-3-3 PPI 31
CCOC(=O)C1C2NC(=S)N(c3ccc(C)cc3)C1(C)Oc1c(OC)cccc12 (configuration not stated)	none
CCOc1ccc(-n2c(O)c(C=NCCN3CCNCC3)c(=O)[nH]c2=O)cc1	14-3-3 PPI 34
O=C(C1CC1)N1CCc2cc(Br)cc(S(=O)(=O)N3CC4CC(C3)c3cccc(=O)n3C4)c21 (configuration not stated)	none
Clc1ccc(C2N3CCCCN23)cc1 (configuration not stated)	none
C#CCN(C)[C@@H](C)Cc1ccccc1	none
O=c1[nH]c(=O)n(CCc2ccccc2)c(O)c1C=NCCN1CCNCC1	none
Cc1ccc(Cl)cc1-n1c(C=Cc2ccc(F)cc2)nc2ccccc2c1=O	none
O=C1C2Cc3ccccc3CN2C(=S)N1c1ccc([N+](=O)[O-])cc1 (configuration not stated)	none
C=CCOC(=O)C1C2NC(=S)N(c3cccc(Br)c3)C1(C)Oc1c(OC)cccc12 (configuration not stated)	none
CCC1(C(=O)c2ccccc2)C2c3cc(Br)ccc3OC(=O)C21C(=O)OC (configuration not stated)	none
CCOC(=O)C1C2NC(=S)N(c3ccccc3)C1(C)Oc1ccc(Br)cc12 (configuration not stated)	none
CCC(=O)C1C(=O)NC(=O)NC1=O	none

Compound activity (PubChem)
